Results on 13 molecules are retold here after PubChem BioAssay (NCATS).

A short description of test [1]: Primary qHTS for inhibitors of nuclear receptor binding SET domain protein 2 (NSD2) in an RCH-ACV wild type WT cells (2C) (AID 1645877). Further: nearly all actives have a fitted effect of over 70% in size. Further: potency means the concentration at half of the fitted maximal effect. A general note: qHTS replaces the single test concentration by a dilution series.
Test [2] has as its target Rap guanine nucleotide exchange factor 3 (Homo sapiens) (UniProt O95398). Put plainly: Confirmatory qHTS for agonist of cAMP-regulated guanine nucleotide exchange factor 3 (EPAC1) (AID 1645881).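 Further: EPAC1 catalysed release of BODIPY-GDP from Rap1B seen as fluorescence loss; 100% = effect of cAMP agonist control; nearly all actives have a fitted effect of over 75% in size.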
Test [3] has as its target Rap guanine nucleotide exchange factor 4 (Homo sapiens) (UniProt Q8WZA2). Put plainly: Confirmatory qHTS for agonist of cAMP-regulated guanine nucleotide exchange factor 4 (EPAC2) (AID 1645884).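 Further: nucleotide exchange releases bodipy-GDP from Rap1 and this lowers its fluorescence; on the % scale 0 is the no-effect control and ±100 the full control effect; nearly all actives have a fitted effect of over 65% in size.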
The target is the same in test [4]. Put plainly: Confirmatory qHTS for antagonist of cAMP-regulated guanine nucleotide exchange factor 4 (EPAC2) (AID 1645885). Further: nearly all actives have a fitted effect of over 25% in size. Further: potency means the concentration at half of the fitted maximal effect.
Test [5] addresses Rap guanine nucleotide exchange factor 3 (Homo sapiens) (UniProt O95398). Put plainly: Counterscreen qHTS for antagonist of cAMP-regulated guanine nucleotide exchange factor 3 (EPAC1) (AID 1645888).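 Further: fluorescence loss as bound BODIPY-GDP is released from Rap1B; % of control where 0% means no effect.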 The gist of the method: (§1)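 Measured: fluorescence of BODIPY-GDP bound to Rap1B, which falls as exchange proceeds. Conditions include 50 uM competing GDP, 5 and 30 min reads, and a later cAMP challenge for antagonist detection.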

Test [6] has the same target. Put plainly: Counterscreen qHTS for agonist of cAMP-regulated guanine nucleotide exchange factor 3 (EPAC1) (AID 1645889). Further: % of control where 0% means no effect; nearly all actives have a fitted effect of over 40% in size. The gist of the method:
as §1
(In general: The purpose of a counterscreen is to sort out artefacts and off-target activity.)

The target of test [7] is Metallo-beta-lactamase type 2 (Klebsiella pneumoniae) (UniProt C7C422). Put plainly: qHTS to identify inhibitors of the New Delhi Metallo-beta-lactamase (NDM): assay validation screen against the NCATS LOPAC Collection (AID 1794843).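 Further: nitrocefin turnover by NDM-1 measured as 485 nm absorbance at plateau; on the % scale 0 is the no-effect control and ±100 the full control effect.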 The procedure, abridged: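 NDM-1 at 2 nM final in 50 mM HEPES pH 7.0 with 1 uM ZnSO4 and 0.01% Tween20 was preincubated with library compounds in DMSO. Nitrocefin (50 uM stock) was then added, and absorbance at 485 nm was read at the kinetic plateau.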

Test [8] has as its target Glutathione peroxidase 1 (Homo sapiens) (UniProt P07203). Put plainly: Primary qHTS Assay for Inhibitors of Recombinant Selenoprotein Glutathione Peroxidase 1 (GPX1) (AID 1845191). Further: nearly all actives have a fitted effect of over 65% in size. Further: potency means the concentration at half of the fitted maximal effect. On activity, negative = inhibition: on the % scale 0 is the no-effect control and ±100 the full control effect. The gist of the method:
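Recombinant GPX1 (10 nM final) was preincubated with compound for 30 min at room temperature, then reacted with 1 mM GSH, 0.5 mM CHP, 0.5 mM NADPH and 100 nM glutathione reductase; NADPH fluorescence (340/450 nm) was read at 0 and 15 min.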

Test [9] concerns the target Phospholipid hydroperoxide glutathione peroxidase GPX4 (Homo sapiens) (UniProt P36969). Put plainly: Primary qHTS Assay for Inhibitors of Recombinant Selenoprotein Glutathione Peroxidase 4 (GPX4) (AID 1845192). Further: nearly all actives have a fitted effect of over 65% in size. The following applies: outcome: dose series up to 50 µM unless noted. The gist of the method: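 GR-coupled readout: 100 nM GR, 1 mM GSH, 0.5 mM NADPH; NADPH fluorescence (ex 340/em 450 nm) read at t=0 and after 15 min RT. GPX4 200 nM, preincubated 30 min with compound; substrate 0.5 mM CHP.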

Test [10] in a line: qHTS profiling for inhibitors of Plasmodium falciparum proliferation (AID 504749). Further: potency means the concentration at half of the fitted maximal effect.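 On activity, negative = inhibition: 0% = DMSO vehicle and full inhibition = artemisinin control.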 On all read-outs here: nearly all actives have a fitted effect of over 60% in size. Conditions: P. falciparum in erythrocytes, SYBR Green DNA, 72 h; for activity, negative = inhibition: at 28.7 µM (top of the series). The procedure, abridged: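 Parasite proliferation within erythrocytes, 72 h exposure. Endpoint: SYBR Green I fluorescence after overnight lysis at room temperature. Controls: 0.29 uM artemisinin, DMSO.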

Test [11] has as its target Rap guanine nucleotide exchange factor 3 (Homo sapiens) (UniProt O95398). Put plainly: Confirmatory qHTS for antagonist of cAMP-regulated guanine nucleotide exchange factor 3 (EPAC1) (AID 1645880).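 Further: plate controls were DMSO only for no effect and full effect of the ATA control for full effect; nearly all actives have a fitted effect of over 55% in size.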 The gist of the method: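 Nucleotide exchange uses 100 nM EPAC1, 250 nM RAP1B-BODIPY-GDP and 50 uM GDP, with compounds in a concentration-titration series. After 5 min at room temperature, fluorescence (480 nm ex/540 nm em) is read every 5 min for 30 min. Data are normalized to control ATA and DMSO.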

The nature of test [12]: NCATS anti-infectives library activity on HEK293 viability as a counter-qHTS vs the C. elegans viability qHTS (AID 1745854). Further: on the % scale 0 is the no-effect control and ±100 the full control effect. The gist of the method: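 Compounds were acoustically plated (several concentrations, 1:5, final up to 41.7 uM), then 1500 HEK293 cells added per well and incubated 24 hr at 37C, 5% CO2. CellTiter-Glo was added and luminescence read after 10 min.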

Values joined by “and” are separate entries in the source; they are usually repeats but may differ in a detail not shown here. Identical values can stand only once. Results filed as inconclusive are left out. Values without a mark were called inactive. Active and inactive are the calls of the source. The call rests on the fitted dose curve; in most records, active means well fitted curve in the direction sought with a large enough effect; inconclusive means small, poorly fitted or top-dose-only effect, or another doubt; inactive means no such curve, though single readings can be large; an effect the other way counts as inactive or inconclusive.

Rap guanine nucleotide exchange factor 4 (Homo sapiens), sequence (Q8WZA2 whole entry, looked up): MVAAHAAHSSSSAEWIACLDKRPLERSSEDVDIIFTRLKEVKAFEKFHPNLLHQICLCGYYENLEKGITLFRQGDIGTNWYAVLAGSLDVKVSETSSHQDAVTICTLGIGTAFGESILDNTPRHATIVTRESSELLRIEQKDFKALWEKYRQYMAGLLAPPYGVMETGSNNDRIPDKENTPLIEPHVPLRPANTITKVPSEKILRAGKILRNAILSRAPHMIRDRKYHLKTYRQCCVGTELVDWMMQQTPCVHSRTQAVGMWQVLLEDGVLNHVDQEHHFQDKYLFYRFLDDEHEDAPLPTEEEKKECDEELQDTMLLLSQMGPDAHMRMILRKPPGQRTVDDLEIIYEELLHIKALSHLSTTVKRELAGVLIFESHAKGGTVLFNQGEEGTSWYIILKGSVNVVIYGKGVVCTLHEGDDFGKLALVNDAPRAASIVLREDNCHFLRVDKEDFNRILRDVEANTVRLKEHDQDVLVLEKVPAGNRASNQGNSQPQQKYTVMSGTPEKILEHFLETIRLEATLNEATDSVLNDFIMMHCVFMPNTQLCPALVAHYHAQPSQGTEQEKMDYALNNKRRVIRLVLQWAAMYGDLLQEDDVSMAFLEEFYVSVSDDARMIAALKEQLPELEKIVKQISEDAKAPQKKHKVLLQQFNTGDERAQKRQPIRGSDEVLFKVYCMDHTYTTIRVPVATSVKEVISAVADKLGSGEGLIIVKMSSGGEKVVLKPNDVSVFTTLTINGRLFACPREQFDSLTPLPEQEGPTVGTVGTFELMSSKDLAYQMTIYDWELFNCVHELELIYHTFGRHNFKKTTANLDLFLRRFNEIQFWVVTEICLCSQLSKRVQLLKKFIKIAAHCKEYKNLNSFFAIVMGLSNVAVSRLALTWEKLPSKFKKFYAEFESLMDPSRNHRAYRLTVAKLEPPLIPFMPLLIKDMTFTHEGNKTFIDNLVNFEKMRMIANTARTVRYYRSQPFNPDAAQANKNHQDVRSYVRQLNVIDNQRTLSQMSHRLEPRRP
Metallo-beta-lactamase type 2 (Klebsiella pneumoniae), sequence (C7C422 whole entry, looked up): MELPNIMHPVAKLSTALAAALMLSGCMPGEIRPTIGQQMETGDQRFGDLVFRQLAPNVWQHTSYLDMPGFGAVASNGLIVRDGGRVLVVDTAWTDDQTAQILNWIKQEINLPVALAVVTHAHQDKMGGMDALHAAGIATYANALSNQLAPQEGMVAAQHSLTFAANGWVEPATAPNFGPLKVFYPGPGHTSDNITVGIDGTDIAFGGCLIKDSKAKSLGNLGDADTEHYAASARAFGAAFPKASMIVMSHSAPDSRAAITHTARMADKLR
Glutathione peroxidase 1 (Homo sapiens), sequence (P07203 whole entry, looked up): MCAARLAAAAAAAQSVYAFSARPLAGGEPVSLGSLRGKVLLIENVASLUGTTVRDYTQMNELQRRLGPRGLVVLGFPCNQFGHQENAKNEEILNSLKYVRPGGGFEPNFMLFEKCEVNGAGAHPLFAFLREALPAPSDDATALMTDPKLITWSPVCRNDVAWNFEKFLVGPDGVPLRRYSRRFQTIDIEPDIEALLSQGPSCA
Phospholipid hydroperoxide glutathione peroxidase GPX4 (Homo sapiens), sequence (P36969 whole entry, looked up): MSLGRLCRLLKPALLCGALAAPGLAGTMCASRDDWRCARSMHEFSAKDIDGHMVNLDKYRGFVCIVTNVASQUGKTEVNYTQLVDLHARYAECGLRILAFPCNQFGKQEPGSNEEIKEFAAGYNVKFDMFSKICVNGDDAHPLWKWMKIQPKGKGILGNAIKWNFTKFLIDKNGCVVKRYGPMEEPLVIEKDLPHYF
Rap guanine nucleotide exchange factor 3 (Homo sapiens), sequence (O95398 whole entry, looked up): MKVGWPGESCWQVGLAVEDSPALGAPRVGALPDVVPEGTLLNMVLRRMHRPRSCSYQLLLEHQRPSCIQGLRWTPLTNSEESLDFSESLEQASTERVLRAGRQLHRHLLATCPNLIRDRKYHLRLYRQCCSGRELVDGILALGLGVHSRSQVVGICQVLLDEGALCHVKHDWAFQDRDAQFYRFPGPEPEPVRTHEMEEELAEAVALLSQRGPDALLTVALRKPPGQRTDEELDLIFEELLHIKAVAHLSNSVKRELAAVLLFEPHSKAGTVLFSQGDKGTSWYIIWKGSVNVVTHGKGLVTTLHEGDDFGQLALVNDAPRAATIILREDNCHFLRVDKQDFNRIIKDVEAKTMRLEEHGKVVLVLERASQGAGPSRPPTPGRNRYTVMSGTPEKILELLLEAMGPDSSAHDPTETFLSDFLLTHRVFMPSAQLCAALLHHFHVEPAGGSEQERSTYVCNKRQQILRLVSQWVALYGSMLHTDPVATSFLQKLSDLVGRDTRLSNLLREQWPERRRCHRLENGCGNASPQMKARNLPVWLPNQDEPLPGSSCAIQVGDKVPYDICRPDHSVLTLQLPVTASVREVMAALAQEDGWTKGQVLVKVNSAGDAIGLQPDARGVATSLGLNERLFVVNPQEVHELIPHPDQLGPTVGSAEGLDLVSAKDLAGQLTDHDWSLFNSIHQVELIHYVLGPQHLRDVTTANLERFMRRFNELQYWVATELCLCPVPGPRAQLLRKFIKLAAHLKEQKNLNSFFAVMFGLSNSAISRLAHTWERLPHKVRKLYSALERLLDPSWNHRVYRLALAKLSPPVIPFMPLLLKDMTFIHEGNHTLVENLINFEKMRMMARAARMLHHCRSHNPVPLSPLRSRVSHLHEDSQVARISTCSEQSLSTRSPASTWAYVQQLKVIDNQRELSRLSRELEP

Regarding `OCCN1CCN(CC/C=C2/c3ccccc3Sc3ccc(C(F)(F)F)cc32)CC1`, the Potency in [1] is 10.6 µM (active); in test [10] (parasite line A), 8.91 µM (active); in test [10] (parasite line B) it was 11.2 µM (active). Also, the Potency result in test [2], in test [3], in test [4], in test [7] and in test [8] was “inactive” each time. Also, the molecule was classed as inactive in [5], in [6] and in [9].

Take `C[n+]1cc2c3c(ccc2c2ccc4cc5c(cc4c21)OCO5)OCO3`: in test [1], the Potency is 0.411 µM (active). The Potency result in test [7] and in test [8] was “inactive” in each case. Also, in [9], the result was inactive. Also, the activity, negative = inhibition in [10] (parasite line A) is -18.2%; in test [10] (parasite line B) it was -15.2%.

On to `COc1cc2c(cc1OC)-c1cc(=Nc3c(C)cc(C)cc3C)n(C)c(=O)n1CC2`, for which the Potency was 15 µM (active) in test [1], 44.1 µM (active) in test [4], 2.82 µM (active) in [10] (parasite line A) and 2.51 µM (active) in [10] (parasite line B). Also, the Potency entry in test [2] and in [7] was “inactive” in each case. In addition, in test [9], the result was inactive.

For `CC1=NS(=O)(=O)c2cc(Cl)ccc2N1`, the Potency entry in test [1], in test [7] and in test [8] was “inactive” each time. In test [9], the result was inactive. In test [10] (parasite line A), the activity, negative = inhibition was -21.1%.

On to `CCCCOCCOCCOCc1cc2c(cc1CCC)OCO2`, for which the Potency entry in test [1], in test [2], in test [3] and in test [8] was “inactive” each time. Further, the result in test [11] and in [9] was inactive. In addition, the activity, negative = inhibition in [10] (parasite line A) is 4.14%; in test [10] (parasite line B), 5.71%.

For `COc1ccc(CCN(C)CCCC(C#N)(c2cc(OC)c(OC)c(OC)c2)C(C)C)cc1OC` (stereo not drawn), in test [1], the Potency is 15 µM (active). The Potency entry in test [7] was “inactive”.

Regarding `C[C@]12CCC(=O)C=C1CC[C@@H]1[C@@H]2C(=O)C[C@@]2(C)[C@H]1CC[C@]2(O)C(=O)CO`, the Potency entry in [1], in test [7] and in [8] was “inactive” in each case. Besides, in [9], the outcome was inactive.

For the molecule `C[C@]12CC[C@@H]3c4ccc(O)cc4C[C@@H](CCCCCCCCCS(=O)CCCC(F)(F)C(F)(F)F)[C@H]3[C@@H]1CC[C@@H]2O` (stereo partly drawn), the Potency entry in test [1], in [7] and in [8] was “inactive” in each case. Moreover, in test [9], the result was inactive.

As to `Nc1nc(N)c2nc(-c3ccccc3)c(N)nc2n1`, the Potency in test [1] was 9.44 µM (active); in [8] it was 2.86 µM (active); in test [10] (parasite line A) it was 2 µM (active). Also, the result in [12] and in test [9] was inactive. Moreover, the Potency result in [7] is “inactive”. Moreover, in test [10] (parasite line B), the activity, negative = inhibition was 5.12%.

As for `COCCc1ccc(OCC(O)CNC(C)C)cc1` (stereo not drawn), the Potency result in test [1], in test [7] and in test [8] was “inactive” throughout. Besides, in test [9], the result was inactive.

As for `CC(=O)Nc1nnc(S(N)(=O)=O)s1`, the Potency result in [1], in test [7] and in test [8] was “inactive” in each case. Besides, the call in test [12] and in [9] was inactive. For the same molecule, the activity, negative = inhibition in test [10] (parasite line A) is -9.91%; in [10] (parasite line B) it was 6.59%.

As to `CCCNC(C)C(=O)Nc1ccccc1C` (stereo not drawn), the Potency entry in test [1], in [7] and in [8] was “inactive” in each case. In [9], the result was inactive.

For `CO[C@@]1(NC(=O)CSCC#N)C(=O)N2C(C(=O)O)=C(CSc3nnnn3C)CS[C@@H]21`, the Potency entry in [1] and in [7] was “inactive” each time. Also, the Potency in test [8] was 4.04 µM (active) and 25.1 µM (active). In [9], the outcome was inactive.
